Experimental data reported in PubChem BioAssay (Tox21).
Values joined by “and” are separate entries in the source; they are usually repeats but may differ in a detail not shown here. Equal entries are not always repeated. Records with an inconclusive call do not appear. Entries that show only a call come without a potency. Some compounds were tested as several samples or in several runs, with calls that do not always agree. Active and inactive are the calls of the source. The call rests on the fitted dose curve; in most records, active means well fitted curve in the direction sought with a large enough effect in the repeat runs; inconclusive means weak or mixed curves; inactive means no such curve, though single readings can be large; an effect the other way counts as inactive or inconclusive.

Assays:
[1] = Human pregnane X receptor (PXR) small molecule agonists, qHTS cell viability counter screen (AID 1346977); further: nearly all actives have a fitted effect of over 50% in size; further: potency means the concentration at half of the fitted maximal effect
Method in brief: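 After a 5hr pre-incubation, PXR-Luc HepG2 cells received compounds plus positive control in DMSO and were kept 24hr at 37C. Cell viability was quantified by fluorescence from CellTiter-Fluor added for the final hour.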

[2] = Caspase-3/7 induction in HepG2 cells by small molecules, qHTS assay (AID 1346978); further: nearly all actives have a fitted effect of over 15% in size; further: potency means the concentration at half of the fitted maximal effect
Method in brief: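 Caspase-3/7 induction was measured by Caspase-Glo 3/7 luminescence (30 min, room temperature) after a 17 hr compound exposure of wild-type HepG2 cells seeded at 2,000 per well and pre-incubated 5 hr.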

[3] = Caspase-3/7 induction in CHO-K1 cells by small molecules, qHTS assay (AID 1346980); further: nearly all actives have a fitted effect of over 15% in size
Method in brief: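 Luminescent Caspase-Glo 3/7 read (30min, room temperature) quantified apoptosis induction. Cells were wild-type CHO-K1, treated with compound for 17hr at 37 C and 5% CO2.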

[4] = biological target: Nuclear receptor subfamily 1 group I member 2 (Homo sapiens) (UniProt O75469); assay: Human pregnane X receptor (PXR) small molecule agonists, qHTS assay (AID 1346982); further: nearly all actives have a fitted effect of over 35% in size; further: potency means the concentration at half of the fitted maximal effect
Method in brief: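 Tox21 qHTS; PXR-Luc HepG2; compounds pinned from DMSO; 24 hr, 37 C; ONE-Glo luciferase detection, 30 min room temperature.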

[5] = biological target: Nuclear receptor subfamily 1 group I member 2 (Rattus norvegicus) (UniProt Q9R1A7); assay: Rat pregnane X receptor (rPXR) activation by small molecules, qHTS assay (AID 1346983); settings: rPXR luciferase reporter cells, One-Glo luminescence, 24 h; max activation: stronger effect = higher value; further: nearly all actives have a fitted effect of over 20% in size
Method in brief: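 Luminescent readout (One-Glo luciferase, 30 min room temperature) followed 24 hr compound treatment at 37 C of rPXR cells plated 2,000 per well and preincubated 5hr; qHTS format with compounds delivered in DMSO.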

[6] = biological target: Nuclear receptor subfamily 1 group I member 2 (Homo sapiens) (UniProt O75469); assay: CYP3A4 induction through human pregnane X receptor (PXR) by small molecules, qHTS assay (AID 1346984); further: nearly all actives have a fitted effect of over 40% in size
Method in brief: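 Cells (DPX-2; HepG2 with PXR element plus CYP3A4-promoter luciferase) settled 5hr, then were treated 24hr at 37C. A 3hr, 3uM-final Luciferin-IPA step preceded luminescence measurement with One-Glo.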

[7] = biological target: Nuclear receptor subfamily 1 group I member 2 (Homo sapiens) (UniProt O75469); assay: Human pregnane X receptor (PXR) activation by small molecules, qHTS assay (AID 1346985); further: nearly all actives have a fitted effect of over 40% in size
Method in brief: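 DPX-2 cells (HepG2 co-transfected with a PXR response element and a CYP3A4-promoter luciferase construct) were seeded at 2,000 per well, rested 5 hr at 37C, then exposed to DMSO-dissolved compounds for 24 hr. Activation was read as luciferase luminescence.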

[8] = biological target: Cytochrome P450 2D6 (Homo sapiens) (UniProt P10635); assay: Cytochrome P450 Family 2 Subfamily D Member 6 (CYP2D6) small molecule antagonists: luciferase reporter qHTS assay (AID 1671196); further: nearly all actives have a fitted effect of over 50% in size; further: potency means the concentration at half of the fitted maximal effect
Method in brief: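 Room-temperature luminescent CYP2D6 activity assay: compound preincubated 10 min with enzyme–substrate mix, NADPH-initiated reaction 1 h, detection reagent 20 min before reading.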

[9] = Caspase-3/7 induction in CHO-K1 cells by small molecules, qHTS cell viability counter screen (AID 1346979); further: nearly all actives have a fitted effect of over 35% in size; further: potency means the concentration at half of the fitted maximal effect
Method in brief: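 Multiplexed with Caspase-Glo 3/7 in CHO-K1 cells, this counter screen added CellTiter-Fluor after 16hr of compound exposure and recorded fluorescence 1hr later.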

[10] = Caspase-3/7 induction in HepG2 cells by small molecules, qHTS cell viability counter screen (AID 1346981); further: nearly all actives have a fitted effect of over 30% in size; further: potency means the concentration at half of the fitted maximal effect
Method in brief: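 After a 5-hr attachment period at 37 C and 5% CO2, wild-type HepG2 cells received compounds in DMSO. Sixteen hours later CellTiter-Fluor was dispensed and the fluorescent signal quantified after a further hour.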

Sequence of Nuclear receptor subfamily 1 group I member 2 (Rattus norvegicus) (Q9R1A7 whole entry, looked up): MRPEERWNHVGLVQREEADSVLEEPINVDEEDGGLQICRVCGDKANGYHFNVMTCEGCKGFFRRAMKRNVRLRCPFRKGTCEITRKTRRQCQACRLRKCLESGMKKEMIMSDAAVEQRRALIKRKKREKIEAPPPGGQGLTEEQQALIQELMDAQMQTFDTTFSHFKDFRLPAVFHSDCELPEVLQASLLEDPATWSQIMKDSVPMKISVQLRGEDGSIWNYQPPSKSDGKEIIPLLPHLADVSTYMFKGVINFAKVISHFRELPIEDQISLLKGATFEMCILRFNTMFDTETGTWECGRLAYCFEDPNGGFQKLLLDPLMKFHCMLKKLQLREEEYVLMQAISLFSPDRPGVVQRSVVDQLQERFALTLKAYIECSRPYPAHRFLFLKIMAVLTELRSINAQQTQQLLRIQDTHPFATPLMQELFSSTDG
Sequence of Nuclear receptor subfamily 1 group I member 2 (Homo sapiens) (O75469 whole entry, looked up): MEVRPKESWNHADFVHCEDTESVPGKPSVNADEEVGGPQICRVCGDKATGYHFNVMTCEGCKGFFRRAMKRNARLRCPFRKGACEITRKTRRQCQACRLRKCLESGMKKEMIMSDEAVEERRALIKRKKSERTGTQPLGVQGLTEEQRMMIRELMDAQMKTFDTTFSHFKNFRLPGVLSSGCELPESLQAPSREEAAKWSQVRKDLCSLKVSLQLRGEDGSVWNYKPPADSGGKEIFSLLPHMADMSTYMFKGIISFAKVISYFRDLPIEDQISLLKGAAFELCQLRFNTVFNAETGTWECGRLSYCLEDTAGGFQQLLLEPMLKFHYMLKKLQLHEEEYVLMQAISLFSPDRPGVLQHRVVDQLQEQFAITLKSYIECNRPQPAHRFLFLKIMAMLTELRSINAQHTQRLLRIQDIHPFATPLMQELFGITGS
Sequence of Cytochrome P450 2D6 (Homo sapiens) (P10635 whole entry, looked up): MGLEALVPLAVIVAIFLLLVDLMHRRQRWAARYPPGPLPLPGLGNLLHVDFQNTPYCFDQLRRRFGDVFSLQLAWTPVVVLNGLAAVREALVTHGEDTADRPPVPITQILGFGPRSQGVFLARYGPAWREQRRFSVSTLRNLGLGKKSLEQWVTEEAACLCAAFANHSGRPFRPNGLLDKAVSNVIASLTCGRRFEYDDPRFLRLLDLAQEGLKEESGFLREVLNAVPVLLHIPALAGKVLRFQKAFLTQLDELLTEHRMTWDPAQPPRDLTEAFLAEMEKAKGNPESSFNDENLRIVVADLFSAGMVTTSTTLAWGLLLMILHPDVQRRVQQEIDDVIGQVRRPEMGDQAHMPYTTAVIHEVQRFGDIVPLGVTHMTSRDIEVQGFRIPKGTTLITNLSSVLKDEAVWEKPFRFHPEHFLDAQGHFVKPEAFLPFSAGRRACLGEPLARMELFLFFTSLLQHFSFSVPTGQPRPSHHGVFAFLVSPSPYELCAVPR

Compound	Potency [1]	Potency [2]	Potency [3]	Potency [4]	max activation [5]	Potency [6]	Potency [7]	Potency [8]	Potency [9]	Potency [10]
O=S(=O)(O)c1ccc(O)cc1	inactive	inactive	inactive	inactive	-1.73% (inactive)	inactive	inactive	inactive		
CCCCCCCCCCCO	inactive	inactive	inactive	inactive				inactive		
O=C(/C=C/C=C/c1ccc2c(c1)OCO2)N1CCCCC1	inactive	inactive		10.9 µM (active)				63.4 µM (active) and 44.8 µM (active)		
Cc1cccc([N+](=O)[O-])c1C	inactive	inactive		inactive				inactive		
Nc1ccccc1N		2.22 µM (active) and 9.41 µM (active)	inactive	1.76 µM (active) and 7.7 µM (active)				36.4 µM (active) and 7.31 µM (active)	inactive and 47.2 µM (active)	15 µM (active)
OC(CCl)CCl	inactive	inactive		inactive				inactive		
Cc1cc2nc3c(=O)[nH]c(=O)nc-3n(C[C@H](O)[C@H](O)[C@H](O)CO)c2cc1C		inactive	inactive	30.3 µM (active) and inactive	-0.456% (inactive)		inactive			
CC(CCC(=O)O)(c1ccc(O)cc1)c1ccc(O)cc1	inactive	inactive		inactive				inactive and 25.2 µM (active)		inactive
c1cc(-c2ccncc2)ccn1	inactive	inactive		inactive						inactive
O=C=Nc1ccc(Cc2ccc(N=C=O)cc2)cc1	inactive	inactive	inactive					inactive		inactive
COc1ccc(C(=O)CC(=O)c2ccc(C(C)(C)C)cc2)cc1	inactive	inactive		65.8 µM (active) and inactive	-2.2% (inactive)	inactive	inactive	38.3 µM (active) and inactive		inactive
CCCCC(CC)COCC1CO1 (stereo not drawn)	inactive	inactive	inactive	inactive				inactive		
c1ccc2c(c1)Oc1ccccc1S2	inactive	inactive	inactive	inactive				inactive		
CC(C)OC=O	inactive	inactive		inactive				inactive		inactive
CCCCc1oc2ccccc2c1C(=O)c1cc(I)c(OCCN(CC)CC)c(I)c1	43.6 µM (active) and 26.6 µM (active)		inactive	3.09 µM (active) and 4.22 µM (active)					48.9 µM (active)	48.9 µM (active)
